Source: PubChem BioAssay
Hits are enriched below; roughly 0.92% of the tested compounds scored in any of these assays.
CIT2-GFP yeast: yeast TOR pathway CIT2-GFP modulation. AID 2029. GFP response vs DMSO, % at 10 µM. S. cerevisiae CIT2-GFP strain, flow cytometry, 3 h; 100 means same as DMSO wells. actives 0.065% (n = 320,000);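 active means GFP response relative to DMSO above a set limit, near the screen mean plus 3 SD, cut at about 150% in these data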;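 further: ratio of well median GFP fluorescence to mean of DMSO wells on the plate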
LAP4-GFP MLPCN: modulators of TOR pathway LAP4-GFP in S. cerevisiae; S. cerevisiae LAP4-GFP multiplex, flow cytometry GFP, 3 h; median GFP as percent of DMSO wells; GFP response vs DMSO, % at 10 µM; actives 0.34% (n = 320,000);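 active means GFP response vs DMSO above a set limit, about the screen mean plus 3 SD, cut at about 150% in these data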
RPL19A TOR yeast: alters RPL19A-GFP fluorescence in TOR pathway yeast screen; S. cerevisiae RPL19A-GFP strain, flow cytometry, 3 h; active compounds read low; actives 0.3% (n = 330,000); percent response vs DMSO, % at 10 µM;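 active means percent response vs DMSO below 50%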;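 further: median channel GFP fluorescence of the barcoded RPL19A-GFP strain; ratio of sample median GFP to plate DMSO average so 100% = DMSO; lower means less RPL19A-GFP as with rapamycin TOR inhibition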
MEP2-GFP yeast: yeast TOR pathway MEP2-GFP modulation; S. cerevisiae MEP2-GFP strain, flow cytometry GFP, 3 h; 100% = DMSO control level; GFP response vs DMSO, % at 10 µM; actives 0.51% (n = 330,000); AID 2016;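 active means GFP response versus DMSO above a set limit, roughly screen mean plus 3 SD, cut at about 180% in these data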;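 further: median GFP fluorescence of the barcode-gated MEP2-GFP cells per well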
AGP1-GFP MLPCN: modulators of TOR pathway AGP1-GFP in S. cerevisiae; GFP response vs DMSO, % at 10 µM; AID 2066; actives 0.02% (n = 320,000); S. cerevisiae AGP1-GFP multiplex flow cytometry, 3 h; GFP as percent of DMSO wells;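 active means GFP response relative to DMSO above a set limit, near screen average plus 3 SD, cut at about 150% in these data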;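 further: median GFP channel fluorescence of the gated AGP1 strain per well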
LAP4-GFP pick2: second confirmation of modulators of TOR reporter LAP4-GFP in yeast | shares compounds with LAP4-GFP MLPCN | S. cerevisiae LAP4-GFP strain, flow cytometry GFP, 3 h | GFP response vs DMSO, % at 10 µM | actives 20% (n = 590) | AID 2621;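 active means GFP signal as percent of the solvent control above about 150%, meaning raised reporter expression, limit read from the data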;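 further: ratio of well median GFP fluorescence to plate DMSO mean so 100% = DMSO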
MEP2-GFP pick2: yeast MEP2-GFP modulation, second cherry pick; shares compounds with LAP4-GFP MLPCN; AID 2622; S. cerevisiae MEP2-GFP strain, flow cytometry GFP, 3 h; GFP response vs DMSO, % at 10 µM; actives 10% (n = 590);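 active means GFP signal above 150% of the solvent control wells, that is a rise of more than half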;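 further: median channel GFP fluorescence of all gated yeast cells per well; ratio of median GFP to plate DMSO average so 100% = DMSO level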
RPL19A GFP CP2: reconfirmed modulator of RPL19A-GFP TOR reporter in yeast. shares compounds with LAP4-GFP MLPCN. S. cerevisiae RPL19A-GFP strain, flow cytometry GFP, 3 h; active compounds read low; 100% means same as DMSO wells. GFP response vs DMSO, % at 10 µM. actives 3% (n = 590). AID 2623;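 active means under 65% GFP response relative to DMSO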;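 further: median GFP channel fluorescence per well over the all cells gate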
CIT2-GFP pick2: reconfirmed modulator of CIT2-GFP TOR reporter in yeast | actives 8% (n = 590) | S. cerevisiae CIT2-GFP strain, flow cytometry GFP, 3 h; DMSO control wells read 100% | shares compounds with LAP4-GFP MLPCN | GFP response vs DMSO, % at 10 µM;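 active means GFP response vs DMSO above about 150%, limit read from the data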;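 further: median green fluorescence per well over all gated yeast cells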
AGP1 GFP CP2: second confirmation of modulators of TOR reporter AGP1-GFP in yeast; shares compounds with LAP4-GFP MLPCN; 590 tested, under 10 active; S. cerevisiae AGP1-GFP strain, flow cytometry GFP, 3 h; percent response vs DMSO, % at 10 µM;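 active means over 150 percent of DMSO response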;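 further: median GFP channel fluorescence over all cells without mother daughter split; sample median GFP divided by mean DMSO control so 100% equals DMSO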
s288c autofluor: yeast s288c autofluorescence artifact, counter-screen | 610 tested, under 10 active | S. cerevisiae s288c, 520 nm autofluorescence, flow cytometry, 3 h; active compounds read high; zero means same as solvent-only cells | fluorescence change (kMESF span) at 33 µM | shares compounds with LAP4-GFP MLPCN | AID 2757;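 active means fluorescence span over the dose series, or activity score, above about 33, limit read from the data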
Starred values were filed as active, the others as inactive; x = not tested or not shown.

SMILES	CIT2-GFP yeast	LAP4-GFP MLPCN	RPL19A TOR yeast	MEP2-GFP yeast	AGP1-GFP MLPCN	LAP4-GFP pick2	MEP2-GFP pick2	RPL19A GFP CP2	CIT2-GFP pick2	AGP1 GFP CP2	s288c autofluor
CN(Cc1cn(C)nc1-c1ccccc1F)CC1CCCCO1 (stereo unspecified)	103.6	97.9	100.0	95.2	108.4	x	x	x	x	x	x
Cc1ccc2[nH]cc(C(=O)CN3CCN(C)CC3)c2c1	100.2	100.7	95.3	101.9	96.6	x	x	x	x	x	x
Cc1ccc(/C=C/C(=O)c2ccc([N+](=O)[O-])o2)cc1	87.2	175.6*	98.8	96.7	87.8	x	x	x	x	x	1.94
O=C(COc1ccccc1)NNC(=S)NC(=O)c1ccccc1	96.1	159.3*	114.1	96.7	101.7	x	x	x	x	x	2.04
O=C1C(=O)N(CCN2CCOCC2)C(c2cccc(Cl)c2)/C1=C(\O)c1ccc2c(c1)OCCO2 (stereo unspecified)	107.0	93.0	50.1	136.2	27.0	100.0	98.2	96.7	112.0	97.9	x
COC(=O)/C(C#N)=C1/C=Cc2ccccc2N1	102.8	102.2	103.2	103.4	93.0	x	x	x	x	x	x
Cc1cc(C)c(C(=O)CC(=O)c2ccccc2Cl)c(O)c1	99.5	124.6	100.7	125.6	99.2	x	x	x	x	x	x
CC(C)c1ccc(NC(=O)COC(=O)c2cc(=O)[nH]c3ccccc23)cc1	96.5	93.1	97.5	100.5	96.3	x	x	x	x	x	x
O=C(Nc1ccc(Cl)cc1)C(Cl)C(=O)c1ccccc1 (stereo unspecified)	102.2	107.3	102.3	90.3	97.1	x	x	x	x	x	x
O=C(NCC(=O)N1CCN(c2ccccc2O)CC1)C1CCCCC1	106.0	105.2	108.2	104.7	109.1	x	x	x	x	x	x
CCOc1ccc(OCc2ccc(C(=O)N/N=C(\C)c3ccccn3)cc2)cc1	104.8	138.0	91.3	109.6	92.7	x	x	x	x	x	x
Cc1ccc2[nH]cc(C(=O)CN3CCN(c4ccccn4)CC3)c2c1	101.3	88.5	61.5	173.9	23.5	106.2	104.8	96.3	107.1	98.3	x
O=C(COC(=O)c1ccc(S(=O)(=O)C(F)F)cc1)Nc1ccccc1C(=O)NC1CC1	89.5	89.9	89.0	91.5	92.0	x	x	x	x	x	x
CC(C)Cn1c(=O)c(C(=O)Nc2ccncc2)c(O)c2ccccc21	59.1	102.7	48.1*	93.4	47.6	x	x	x	x	x	2.04
CCCN(CC(=O)Nc1ccccc1C)C(=O)c1ccc(-c2ccc([N+](=O)[O-])cc2)o1	132.4	196.0*	69.7	609.2*	139.9	101.2	101.3	99.3	96.0	101.7	x
O=C(Nc1cccc(N=Cc2cc(Br)cc(Br)c2O)c1)c1ccco1	85.0	189.9*	71.2	96.2	86.1	146.3	127.5	71.3	116.8	98.6	x
COc1ccccc1OCc1cc(C(=O)N2CCN(C)C(c3ccccc3)C2)no1 (stereo unspecified)	92.4	107.2	96.1	97.2	95.3	x	x	x	x	x	x
CC(C)Oc1ccc(C(=O)NCc2cccs2)cc1	85.7	168.6*	79.0	92.7	104.4	101.9	98.2	100.4	92.7	97.9	x
O=C1C=C(c2ccc(C(=O)O)cc2)C[C@@H](c2ccc(F)cc2)C1	82.7	116.5	98.2	93.1	85.2	x	x	x	x	x	x
COc1cc(NC(=O)c2ccc(C)cc2)ccc1NC(=O)c1cc2ccccc2o1	76.5	83.7	92.2	167.5	34.4	x	x	x	x	x	0.1
CCOC(=O)Cn1cc(/C=C/[N+](=O)[O-])c2ccccc21	75.9	154.2*	92.4	93.7	92.7	x	x	x	x	x	0.31
COc1ccc(S(=O)(=O)N2CCCOC2CNC(=O)C(=O)NC2CCCC2)cc1 (stereo unspecified)	105.5	103.9	103.9	113.5	101.4	x	x	x	x	x	x
COc1cccc(/C=C/C(=O)c2c(O)cc(C)oc2=O)c1O	67.8	243.1*	90.4	81.7	86.4	x	x	x	x	x	0.1
Cc1cc(NC(=O)c2cccnc2Cl)ccc1NC(=O)c1cc2ccccc2o1	102.6	89.8	105.0	99.9	96.9	x	x	x	x	x	0.1
COc1cc(/C=C2/C(=O)ON=C2c2ccccc2)ccc1O	98.7	172.9*	94.7	93.2	77.8	x	x	x	x	x	0.2
SMILES	CIT2-GFP yeast	LAP4-GFP MLPCN	RPL19A TOR yeast	MEP2-GFP yeast	AGP1-GFP MLPCN	LAP4-GFP pick2	MEP2-GFP pick2	RPL19A GFP CP2	CIT2-GFP pick2	AGP1 GFP CP2	s288c autofluor
Cc1cc(NC(=O)CSc2nnc(-c3ccncc3)n2-c2ccc(F)cc2)no1	90.9	97.5	62.6	134.8	74.5	100.0	103.2	100.4	97.2	97.4	x
O=C1c2ccccc2C(=O)N1OS(=O)(=O)c1ccccc1	95.7	223.3*	86.9	89.5	79.9	144.2	159.7*	72.1	112.0	82.4	2.12
O=C1OC(c2ccc(F)cc2)=C/C1=C\c1ccc(O)cc1	105.2	94.9	103.5	108.1	101.1	x	x	x	x	x	x
CN(C(=O)COC(=O)CCC(=O)c1ccc(F)cc1)C1CCCCC1	97.5	97.2	99.3	99.0	99.7	x	x	x	x	x	x
COCCNC(=O)c1ccc(CS(=O)(=O)c2ccc(OC)cc2)o1	101.1	102.8	98.2	95.9	106.0	x	x	x	x	x	x
Cc1ccc(OCC(=O)OCC(=O)NC2CCCC2)cc1C	96.0	97.6	95.7	97.4	95.9	x	x	x	x	x	x
CCCCN(CCCNC(=O)c1ccc(CS(=O)(=O)c2ccc(OC)cc2)o1)Cc1ccccc1	95.1	91.5	57.5	142.3	16.5	101.9	98.2	101.5	101.8	100.6	x
